# Assay results from PubChem BioAssay (EPA / NIEHS).
# Results filed as inconclusive are left out. The source made the active and inactive calls. Rule for the calls: active = hit-call score of the fitted dose curve at least 0.9, where 1 is the maximum; inconclusive = response in the unintended direction; inactive = score below 0.9.
# Assays:
# [1] = biological target: human Caspase 4 (CASP4), CASP4 (gene 837) (UniProt P49662); assay: NVS_ENZ_hCASP4: NovaScreen (NVS) Enzymatic Assay for human Caspase 4 (CASP4) (AID 2283143)
# How it was run: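 Compounds were first tested in duplicate at 25 uM, and hits were titrated singly to a 50 uM maximum. Recombinant protease from E. coli was read by fluorescence 2 h post-dose, and activity loss was fitted against the DMSO baseline.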
# [2] = biological target: human Dual Specificity Protein Phosphatase 3 (DUSP3), DUSP3 (gene 1845) (UniProt P51452); assay: NVS_ENZ_hDUSP3: NovaScreen (NVS) Enzymatic Assay for human Dual Specificity Protein Phosphatase 3 (DUSP3) (AID 2283152);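 note: phosphatase activity of recombinant human DUSP3 on a fluorogenic substrate without cells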
# human Dual Specificity Protein Phosphatase 3 (DUSP3), DUSP3 (gene 1845), sequence (P51452 whole entry, looked up): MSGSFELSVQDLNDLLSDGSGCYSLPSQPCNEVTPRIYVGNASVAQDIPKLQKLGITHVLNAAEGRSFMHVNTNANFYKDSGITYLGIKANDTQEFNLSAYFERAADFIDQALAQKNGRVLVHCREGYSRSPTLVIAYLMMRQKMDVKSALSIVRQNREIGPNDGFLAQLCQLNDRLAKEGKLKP
# How it was run: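 Cell-free fluorescence-intensity enzyme activity assay with recombinant protein and substrate; loss of signal fitted relative to DMSO baseline. Primary screen in duplicate at 25 uM, actives then run in concentration series; measured 0 h after dosing.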
# [3] = biological target: human Elastase, ELANE (gene 1991) (UniProt P08246); assay: NVS_ENZ_hElastase: NovaScreen (NVS) Enzymatic Assay for human Elastase (AID 2283153)
# human Elastase, ELANE (gene 1991), sequence (P08246 whole entry, looked up): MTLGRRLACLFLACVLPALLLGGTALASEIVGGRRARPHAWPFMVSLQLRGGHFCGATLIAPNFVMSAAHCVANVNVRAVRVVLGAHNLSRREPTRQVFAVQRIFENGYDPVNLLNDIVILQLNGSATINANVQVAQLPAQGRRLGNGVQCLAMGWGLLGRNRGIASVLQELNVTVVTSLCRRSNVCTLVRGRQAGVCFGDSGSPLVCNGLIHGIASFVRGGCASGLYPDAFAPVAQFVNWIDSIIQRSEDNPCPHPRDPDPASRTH
# How it was run: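 Concentration-response to 50 uM max, run singly for chemicals passing a threshold (e.g., 30% inhibition) in a duplicate 25 uM single-point screen. Neutrophil-derived human elastase, absorbance read-out of enzyme activity at 1.5 h; DMSO baseline.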
# [4] = biological target: human MAP Kinase-Activated Protein Kinase 2 (MAPKAPK2), MAPKAPK2 (gene 9261) (UniProt P49137); assay: NVS_ENZ_hMAPKAPK2: NovaScreen (NVS) Enzymatic Assay for human MAP Kinase-Activated Protein Kinase 2 (MAPKAPK2) (AID 2283178)
# How it was run: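 Chemicals screened in duplicate at 25 uM, then to 50 uM top concentration in concentration-response, against recombinant human MAPKAPK2; substrate conversion read 1 hr post-dosing by fluorescence after electrophoretic mobility-shift separation, loss-of-signal relative to DMSO.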
# [5] = biological target: human Colony Stimulating Factor 1 Receptor (CSF1R), CSF1R (gene 1436) (UniProt P07333); assay: NVS_ENZ_hCSF1R: NovaScreen (NVS) Enzymatic Assay for human Colony Stimulating Factor 1 Receptor (CSF1R) (AID 2283150)
# How it was run: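 Compounds screened in duplicate at 25 uM, then concentration-response (top 50 uM) for those passing threshold such as 30% inhibition; recombinant CSF1R activity measured 1 h post-dosing via fluorescent substrate/product mobility-shift separation, loss of signal versus DMSO.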
# [6] = biological target: Glycogen synthase kinase-3 beta (Homo sapiens) (UniProt P49841); assay: NVS_ENZ_hGSK3b: NovaScreen (NVS) Enzymatic Assay for human Glycogen Synthase Kinase-3 beta (GSK3b) (AID 2283165)
# Glycogen synthase kinase-3 beta (Homo sapiens), sequence (P49841 whole entry, looked up): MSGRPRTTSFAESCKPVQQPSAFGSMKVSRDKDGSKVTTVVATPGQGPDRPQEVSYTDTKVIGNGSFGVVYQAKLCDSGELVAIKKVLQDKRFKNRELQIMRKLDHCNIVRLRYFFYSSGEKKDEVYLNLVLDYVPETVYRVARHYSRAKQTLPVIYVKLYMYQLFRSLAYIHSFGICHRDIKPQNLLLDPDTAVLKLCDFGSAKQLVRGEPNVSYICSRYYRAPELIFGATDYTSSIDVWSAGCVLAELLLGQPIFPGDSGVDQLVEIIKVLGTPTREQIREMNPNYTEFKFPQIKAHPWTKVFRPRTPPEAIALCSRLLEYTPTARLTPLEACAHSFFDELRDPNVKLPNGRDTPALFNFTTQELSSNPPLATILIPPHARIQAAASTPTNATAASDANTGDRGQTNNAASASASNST
# How it was run: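 Recombinant enzyme with specific fluorescent substrate, 1 h, product separated by electrophoretic mobility shift. Primary duplicate screen at 25 uM; actives (e.g. 30% inhibition) followed in singleton concentration-response to 50 uM. Signal loss fitted versus DMSO.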
# [7] = biological target: human Janus Kinase 2 (Jak2), JAK2 (gene 3717) (UniProt O60674); assay: NVS_ENZ_hJak2: NovaScreen (NVS) Enzymatic Assay for human Janus Kinase 2 (Jak2) (AID 2283169)
# human Janus Kinase 2 (Jak2), JAK2 (gene 3717), sequence (O60674 whole entry, looked up): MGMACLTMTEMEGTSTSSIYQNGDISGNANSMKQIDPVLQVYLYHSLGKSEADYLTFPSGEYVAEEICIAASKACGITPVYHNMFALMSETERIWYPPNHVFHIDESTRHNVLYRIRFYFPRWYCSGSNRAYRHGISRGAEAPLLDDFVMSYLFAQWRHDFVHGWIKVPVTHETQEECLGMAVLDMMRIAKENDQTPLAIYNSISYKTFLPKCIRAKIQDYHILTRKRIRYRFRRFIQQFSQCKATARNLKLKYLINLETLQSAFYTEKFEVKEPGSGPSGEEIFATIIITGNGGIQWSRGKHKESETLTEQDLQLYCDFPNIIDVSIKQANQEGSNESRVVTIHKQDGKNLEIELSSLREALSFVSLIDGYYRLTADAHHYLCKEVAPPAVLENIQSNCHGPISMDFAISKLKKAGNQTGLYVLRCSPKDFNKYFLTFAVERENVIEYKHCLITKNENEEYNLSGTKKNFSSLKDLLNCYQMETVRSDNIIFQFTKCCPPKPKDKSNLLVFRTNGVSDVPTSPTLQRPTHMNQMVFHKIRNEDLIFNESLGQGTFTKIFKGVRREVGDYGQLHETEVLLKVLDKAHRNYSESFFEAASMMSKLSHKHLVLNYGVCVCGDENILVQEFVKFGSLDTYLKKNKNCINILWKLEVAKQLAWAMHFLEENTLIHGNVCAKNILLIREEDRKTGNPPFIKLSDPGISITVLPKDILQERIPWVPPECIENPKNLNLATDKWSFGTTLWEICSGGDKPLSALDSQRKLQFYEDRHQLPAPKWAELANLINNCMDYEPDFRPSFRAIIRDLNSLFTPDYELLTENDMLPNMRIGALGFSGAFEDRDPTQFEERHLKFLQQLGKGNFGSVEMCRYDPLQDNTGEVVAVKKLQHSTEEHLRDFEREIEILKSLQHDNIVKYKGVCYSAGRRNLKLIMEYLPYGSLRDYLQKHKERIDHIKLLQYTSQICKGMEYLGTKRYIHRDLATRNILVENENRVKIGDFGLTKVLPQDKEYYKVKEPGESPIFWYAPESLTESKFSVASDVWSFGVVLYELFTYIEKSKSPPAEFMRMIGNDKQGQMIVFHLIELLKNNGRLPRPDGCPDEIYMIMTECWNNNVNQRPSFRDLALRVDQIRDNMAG
# How it was run: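 Single-point duplicate screen at 25 uM, with hits run in concentration series to a 50 uM top dose. Substrate-product separation by mobility shift with fluorescence detection, 1 h post-dosing; DMSO baseline.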
# [8] = biological target: Collagenase 3 (Homo sapiens) (UniProt P45452); assay: NVS_ENZ_hMMP13: NovaScreen (NVS) Enzymatic Assay for human Matrix Metalloproteinase-13 (MMP13) (AID 2283182)
# How it was run: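 Recombinant MMP13 cleaving fluorescent substrate, cell-free, measured 1 h after dosing. Primary duplicate screen at 25 uM; actives tested in concentration-response up to 50 uM; loss of signal relative to DMSO.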
# CDK2 (gene 1017) = CDK2 (gene 1017) (UniProt P24941); assay: NVS_ENZ_hCDK2: NovaScreen (NVS) Enzymatic Assay for human Cyclin-Cependent Kinase 2 (CDK2) (AID 2283144)
# How it was run: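 Compounds screened in duplicate at 25 uM, then in singleton concentration-response to a maximum of 50 uM, against recombinant CDK2; kinase activity read 1 hr after dosing by fluorescence with mobility-shift separation of substrate and product.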
# [9] = biological target: human Caspase 8 (CASP8), CASP8 (gene 841) (UniProt Q14790); assay: NVS_ENZ_hCASP8: NovaScreen (NVS) Enzymatic Assay for human Caspase 8 (CASP8) (AID 2283146)
# How it was run: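 The primary screen tested compounds in duplicate at a single 25 uM concentration, with actives followed up in concentration series. Activity of recombinant (E. coli) protease was measured by fluorescence 1 h post-dose, as signal loss against DMSO.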
# [10] = biological target: human Esterase Plasma (ES), BCHE (gene 590) (UniProt P06276); assay: NVS_ENZ_hES: NovaScreen (NVS) Enzymatic Assay for human Esterase Plasma (ES) (AID 2283157)
# human Esterase Plasma (ES), BCHE (gene 590), sequence (P06276 whole entry, looked up): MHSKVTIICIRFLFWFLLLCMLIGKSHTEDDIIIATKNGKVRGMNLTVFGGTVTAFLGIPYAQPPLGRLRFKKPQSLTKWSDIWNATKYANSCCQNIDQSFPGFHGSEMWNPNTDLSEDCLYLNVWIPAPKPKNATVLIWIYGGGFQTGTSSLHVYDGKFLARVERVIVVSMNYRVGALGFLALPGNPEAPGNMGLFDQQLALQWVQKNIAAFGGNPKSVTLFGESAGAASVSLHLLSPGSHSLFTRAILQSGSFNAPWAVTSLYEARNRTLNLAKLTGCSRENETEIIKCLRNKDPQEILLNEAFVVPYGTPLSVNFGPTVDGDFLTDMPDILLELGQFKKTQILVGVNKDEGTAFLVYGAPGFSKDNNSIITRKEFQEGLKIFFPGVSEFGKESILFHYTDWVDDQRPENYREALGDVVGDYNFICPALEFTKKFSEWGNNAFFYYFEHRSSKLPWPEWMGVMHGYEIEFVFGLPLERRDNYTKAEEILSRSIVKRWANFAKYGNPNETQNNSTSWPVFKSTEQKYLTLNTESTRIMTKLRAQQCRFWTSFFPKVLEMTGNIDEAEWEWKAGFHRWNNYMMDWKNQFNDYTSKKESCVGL
# How it was run: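 Human plasma-derived enzyme, cell-free, colorimetric readout at 0.25 h. Primary screen 25 uM in duplicate; hits (e.g. ≥30% inhibition) rerun singleton up to 50 uM. DMSO = negative control/baseline.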
# [11] = biological target: human Ephrin type-A Receptor 1 (EphA1), EPHA1 (gene 2041) (UniProt P21709); assay: NVS_ENZ_hEphA1: NovaScreen (NVS) Enzymatic Assay for human Ephrin type-A Receptor 1 (EphA1) (AID 2283158);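 note: activity is signal loss versus DMSO meaning EphA1 kinase inhibition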
# human Ephrin type-A Receptor 1 (EphA1), EPHA1 (gene 2041), sequence (P21709 whole entry, looked up): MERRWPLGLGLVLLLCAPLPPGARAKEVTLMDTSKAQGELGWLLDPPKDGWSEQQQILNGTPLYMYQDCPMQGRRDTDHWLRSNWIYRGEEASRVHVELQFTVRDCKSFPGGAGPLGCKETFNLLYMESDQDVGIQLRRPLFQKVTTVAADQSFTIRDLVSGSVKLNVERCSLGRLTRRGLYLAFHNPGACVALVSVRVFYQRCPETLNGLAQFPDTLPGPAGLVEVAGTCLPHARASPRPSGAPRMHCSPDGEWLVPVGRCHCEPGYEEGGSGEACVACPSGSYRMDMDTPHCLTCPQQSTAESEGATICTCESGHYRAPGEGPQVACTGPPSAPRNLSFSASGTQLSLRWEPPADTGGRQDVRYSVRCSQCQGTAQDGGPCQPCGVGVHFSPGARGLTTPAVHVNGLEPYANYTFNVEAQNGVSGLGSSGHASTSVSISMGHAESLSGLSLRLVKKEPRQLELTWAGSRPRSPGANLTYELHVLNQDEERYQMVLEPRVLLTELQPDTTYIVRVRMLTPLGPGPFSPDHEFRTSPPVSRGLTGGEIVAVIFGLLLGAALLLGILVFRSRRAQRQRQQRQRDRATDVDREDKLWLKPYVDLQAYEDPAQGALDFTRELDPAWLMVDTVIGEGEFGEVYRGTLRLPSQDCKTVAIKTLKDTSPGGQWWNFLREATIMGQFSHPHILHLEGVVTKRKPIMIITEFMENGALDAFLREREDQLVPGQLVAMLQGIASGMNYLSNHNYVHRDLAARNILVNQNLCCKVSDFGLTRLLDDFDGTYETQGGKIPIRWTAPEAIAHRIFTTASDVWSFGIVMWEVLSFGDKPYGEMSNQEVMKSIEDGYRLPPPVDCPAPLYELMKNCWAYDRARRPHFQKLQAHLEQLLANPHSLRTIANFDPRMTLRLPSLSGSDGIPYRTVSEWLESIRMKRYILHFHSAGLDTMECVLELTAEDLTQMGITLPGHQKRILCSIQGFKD
# How it was run: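 Here the EphA1 protein is recombinant and the substrate fluorescent, with electrophoretic separation before fluorescence detection at 1 hour. Signal loss against DMSO defines activity; plate controls included; follow-up concentration series reach 50 uM.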
# [12] = biological target: human AKT serine/threonine Kinase 2 (AKT2), AKT2 (gene 208) (UniProt P31751); assay: NVS_ENZ_hAKT2: NovaScreen (NVS) Enzymatic Assay for human AKT serine/threonine Kinase 2 (AKT2) (AID 2283141)
# How it was run: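 Cell-free fluorescence/electrophoretic mobility shift readout of recombinant human AKT2 activity, 1 h after chemical dosing. Duplicate primary screen at 25 uM, then singleton concentration-response up to 50 uM; loss of signal versus DMSO baseline.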
# [13] = biological target: Histone deacetylase 3 (Homo sapiens) (UniProt O15379); assay: NVS_ENZ_hHDAC3: NovaScreen (NVS) Enzymatic Assay for human Histone Deacetylase 3 (HDAC3) (AID 2283163)
# How it was run: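 Cell-free enzyme format: loss of fluorescent product after mobility-shift separation, 1 h incubation, recombinant human HDAC3. Single 25 uM duplicate screen first, then concentration series to a 50 uM top for hits; DMSO as baseline.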
# [14] = biological target: human Insulin Receptor (InsR), INSR (gene 3643) (UniProt P06213); assay: NVS_ENZ_hInsR: NovaScreen (NVS) Enzymatic Assay for human Insulin Receptor (InsR) (AID 2283168)
# human Insulin Receptor (InsR), INSR (gene 3643), sequence (P06213 whole entry, looked up): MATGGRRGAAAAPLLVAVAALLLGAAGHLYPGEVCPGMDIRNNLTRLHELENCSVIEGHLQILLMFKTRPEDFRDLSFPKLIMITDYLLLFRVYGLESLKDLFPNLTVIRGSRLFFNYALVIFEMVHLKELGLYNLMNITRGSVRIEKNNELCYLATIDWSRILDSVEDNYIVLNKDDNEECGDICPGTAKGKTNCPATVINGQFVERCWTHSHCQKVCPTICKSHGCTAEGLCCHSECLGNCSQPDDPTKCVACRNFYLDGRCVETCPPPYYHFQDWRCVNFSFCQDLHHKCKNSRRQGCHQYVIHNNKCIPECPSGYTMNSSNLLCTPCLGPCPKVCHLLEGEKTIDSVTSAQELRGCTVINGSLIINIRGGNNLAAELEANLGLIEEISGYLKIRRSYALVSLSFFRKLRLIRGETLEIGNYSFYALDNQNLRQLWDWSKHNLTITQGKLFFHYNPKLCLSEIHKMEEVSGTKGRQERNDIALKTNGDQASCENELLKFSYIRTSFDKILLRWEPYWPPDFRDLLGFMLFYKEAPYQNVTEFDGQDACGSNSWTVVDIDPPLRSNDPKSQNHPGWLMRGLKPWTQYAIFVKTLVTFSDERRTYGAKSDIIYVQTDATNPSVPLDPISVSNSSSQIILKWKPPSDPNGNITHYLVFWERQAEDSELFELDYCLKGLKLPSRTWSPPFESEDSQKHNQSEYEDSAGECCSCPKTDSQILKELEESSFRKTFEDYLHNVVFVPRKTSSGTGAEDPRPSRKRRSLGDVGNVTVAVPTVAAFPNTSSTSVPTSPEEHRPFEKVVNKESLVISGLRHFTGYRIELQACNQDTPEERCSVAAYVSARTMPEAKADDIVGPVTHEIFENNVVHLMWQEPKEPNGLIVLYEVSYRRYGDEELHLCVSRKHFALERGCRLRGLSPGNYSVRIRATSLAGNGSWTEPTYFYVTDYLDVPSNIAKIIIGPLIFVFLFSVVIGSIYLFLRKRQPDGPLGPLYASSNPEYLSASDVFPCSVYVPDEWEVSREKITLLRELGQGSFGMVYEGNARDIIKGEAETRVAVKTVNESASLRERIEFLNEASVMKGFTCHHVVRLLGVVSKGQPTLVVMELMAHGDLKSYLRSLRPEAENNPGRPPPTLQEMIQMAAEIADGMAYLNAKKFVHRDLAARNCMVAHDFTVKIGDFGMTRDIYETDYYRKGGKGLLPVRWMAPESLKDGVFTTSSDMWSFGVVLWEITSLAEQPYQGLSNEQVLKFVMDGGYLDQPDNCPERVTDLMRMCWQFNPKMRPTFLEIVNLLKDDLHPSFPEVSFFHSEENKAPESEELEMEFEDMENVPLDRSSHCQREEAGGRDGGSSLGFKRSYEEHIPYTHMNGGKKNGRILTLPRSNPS
# How it was run: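 Cell-free enzyme assay read 1 h post-dose by fluorescence after substrate/product mobility-shift separation. Duplicate 25 uM primary screen, then singleton concentration-response up to 50 uM for compounds passing threshold; loss of signal vs DMSO.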
# [15] = biological target: Mitogen-activated protein kinase 3 (Homo sapiens) (UniProt P27361); assay: NVS_ENZ_hMAPK3: NovaScreen (NVS) Enzymatic Assay for human Mitogen-Activated Protein Kinase 3 (MAPK 3) (AID 2283177)
# How it was run: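 Chemicals were first tested in duplicate at 25 uM, with hits re-run as concentration series (max 50 uM). Recombinant enzyme activity, measured 1 h post-dose in a cell-free format, was read by fluorescence/mobility shift relative to DMSO.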
structure (smiles),measurement,setting,value
COc1cc(-c2nc(NC(=O)c3cc4cc(C)cc(C)c4n3CC(=O)O)sc2CCC2CCCCC2)c(OC)cc1Cl,AC50,[1],14.3 µM (active)
same,AC50,[2],1.23 µM (active)
same,AC50,[3],5.61 µM (active)
same,AC50,[4],6.49 µM (active)
NS(=O)(=O)c1cc2c(cc1Cl)NCNS2(=O)=O,outcome,[5],inactive
same,outcome,[6],inactive
Cc1nc(-c2ccc3c(c2)CCN(CCC2CCC(NC(=O)/C=C/c4ccc(F)cc4)CC2)CC3)no1 (configuration not stated),outcome,[1],inactive
same,AC50,[3],18.3 µM (active)
same,AC50,[7],17.1 µM (active)
same,AC50,[8],5.67 µM (active)
FC(F)(F)C(F)(F)C(F)(F)C(F)(F)C(F)(F)C(F)(F)CCI,outcome,CDK2 (gene 1017),inactive
same,outcome,[9],inactive
same,outcome,[5],inactive
same,outcome,[10],inactive
same,outcome,[11],inactive
same,outcome,[6],inactive
same,outcome,[7],inactive
O=c1c(O)c(-c2ccc(O)c(O)c2)oc2cc(O)cc(O)c12,outcome,[12],inactive
same,outcome,[1],inactive
same,outcome,[3],inactive
same,outcome,[13],inactive
same,AC50,[6],0.073 µM (active)
CC1(C)CC(N=C=O)CC(C)(CN=C=O)C1 (configuration not stated),AC50,[12],6.21 µM (active)
same,outcome,[9],inactive
Cc1oc(-c2ccccc2)nc1CCOc1cccc2c1ccn2CCC(=O)O,AC50,[3],11.9 µM (active)
same,outcome,[11],inactive
same,outcome,[7],inactive
Cc1ccc(N(C)C)cc1,outcome,[6],inactive
Nc1ccccc1N,AC50,[2],16.4 µM (active)
same,AC50,[10],17.6 µM (active)
same,AC50,[6],22.3 µM (active)
CCCCC(CC)COC(=O)CC(C(=O)OCC(CC)CCCC)S(=O)(=O)O (configuration not stated),AC50,[2],14.7 µM (active)
same,AC50,[3],25 µM (active)
same,outcome,[10],inactive
C=CCc1ccc(O)c(OC)c1,outcome,[6],inactive
COc1cc(C=O)ccc1O,outcome,[3],inactive
same,outcome,[11],inactive
same,outcome,[14],inactive
CCCc1cc(=O)[nH]c(=S)[nH]1,outcome,[6],inactive
CCCCCCCCCCCCCCCCCC(=O)O,AC50,[2],19.6 µM (active)
same,AC50,[3],7.85 µM (active)
same,outcome,[7],inactive
C=CCOC(=O)c1ccccc1C(=O)OCC=C,outcome,[6],inactive
COCCOC[C@H](CC1(C(=O)NC2CCC(C(=O)O)CC2)CCCC1)C(=O)Oc1ccc2c(c1)CCC2 (some centres not stated),outcome,[10],inactive
same,AC50,[8],17.3 µM (active)
Cc1ccc(Cl)cc1,outcome,[15],inactive
O=[N+]([O-])C(CO)(CO)CO,outcome,[6],inactive
O=C(O)CCCCC(=O)O,outcome,[14],inactive
same,outcome,[15],inactive
CCCCCCCCCCCCCCCC,outcome,[7],inactive
Cc1cccc(Nc2cc(Cl)nc(SCC(=O)O)n2)c1C,outcome,[3],inactive
CC(=O)OCCOCCOCCOC(C)=O,outcome,[14],inactive
